# In ChEMBL document CHEMBL3988442, “University of Dundee, Small-Polar-MMV Screening Library” (2021):
# For some assays here: Entries with a potency or affinity are not part of this list.
# How the values were obtained:
# Design in all cases: scale not given: direction of the effect not stated beside the values
# [1] = molecular target: Protein translocase subunit SecA (Escherichia coli (strain K12)) (UniProt P10408); assay: Assay to Identify E. coli SecA ATPase Inhibitors; type: functional; details: 30 µM
# Sequence of Protein translocase subunit SecA (Escherichia coli (strain K12)) (P10408 whole entry): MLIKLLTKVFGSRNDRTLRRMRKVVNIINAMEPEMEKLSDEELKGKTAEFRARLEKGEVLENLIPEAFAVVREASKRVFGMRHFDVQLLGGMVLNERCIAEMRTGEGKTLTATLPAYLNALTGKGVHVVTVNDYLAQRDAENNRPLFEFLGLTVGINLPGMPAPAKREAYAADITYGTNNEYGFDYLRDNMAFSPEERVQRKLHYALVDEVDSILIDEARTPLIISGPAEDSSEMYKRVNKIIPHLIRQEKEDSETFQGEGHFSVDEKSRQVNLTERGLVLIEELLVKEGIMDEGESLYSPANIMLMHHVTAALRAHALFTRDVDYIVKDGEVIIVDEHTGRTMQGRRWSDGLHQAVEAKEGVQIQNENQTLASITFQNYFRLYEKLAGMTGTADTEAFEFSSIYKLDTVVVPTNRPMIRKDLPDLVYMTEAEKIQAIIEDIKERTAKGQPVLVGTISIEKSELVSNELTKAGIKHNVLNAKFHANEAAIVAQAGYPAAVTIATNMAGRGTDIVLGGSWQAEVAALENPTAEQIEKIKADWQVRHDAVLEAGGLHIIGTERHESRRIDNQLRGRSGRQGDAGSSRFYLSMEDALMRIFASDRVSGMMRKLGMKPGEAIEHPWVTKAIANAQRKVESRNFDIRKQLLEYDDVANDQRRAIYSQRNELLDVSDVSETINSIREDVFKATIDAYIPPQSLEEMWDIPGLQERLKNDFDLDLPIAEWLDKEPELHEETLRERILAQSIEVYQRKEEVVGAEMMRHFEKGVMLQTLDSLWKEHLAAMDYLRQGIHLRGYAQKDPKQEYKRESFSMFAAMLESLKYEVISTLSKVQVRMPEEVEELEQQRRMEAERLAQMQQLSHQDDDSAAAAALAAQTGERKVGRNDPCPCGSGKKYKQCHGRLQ
# [2] = molecular target: T1, Ubiquitin-activating enzyme e1, putative (Leishmania donovani (strain BPK282A1)) (UniProt E9BSI1); assay: Leishmania donovani Ubiquitin Activating Enzyme (LdE1); type: functional; details: 30 µM
# T1 sequence (whole entry): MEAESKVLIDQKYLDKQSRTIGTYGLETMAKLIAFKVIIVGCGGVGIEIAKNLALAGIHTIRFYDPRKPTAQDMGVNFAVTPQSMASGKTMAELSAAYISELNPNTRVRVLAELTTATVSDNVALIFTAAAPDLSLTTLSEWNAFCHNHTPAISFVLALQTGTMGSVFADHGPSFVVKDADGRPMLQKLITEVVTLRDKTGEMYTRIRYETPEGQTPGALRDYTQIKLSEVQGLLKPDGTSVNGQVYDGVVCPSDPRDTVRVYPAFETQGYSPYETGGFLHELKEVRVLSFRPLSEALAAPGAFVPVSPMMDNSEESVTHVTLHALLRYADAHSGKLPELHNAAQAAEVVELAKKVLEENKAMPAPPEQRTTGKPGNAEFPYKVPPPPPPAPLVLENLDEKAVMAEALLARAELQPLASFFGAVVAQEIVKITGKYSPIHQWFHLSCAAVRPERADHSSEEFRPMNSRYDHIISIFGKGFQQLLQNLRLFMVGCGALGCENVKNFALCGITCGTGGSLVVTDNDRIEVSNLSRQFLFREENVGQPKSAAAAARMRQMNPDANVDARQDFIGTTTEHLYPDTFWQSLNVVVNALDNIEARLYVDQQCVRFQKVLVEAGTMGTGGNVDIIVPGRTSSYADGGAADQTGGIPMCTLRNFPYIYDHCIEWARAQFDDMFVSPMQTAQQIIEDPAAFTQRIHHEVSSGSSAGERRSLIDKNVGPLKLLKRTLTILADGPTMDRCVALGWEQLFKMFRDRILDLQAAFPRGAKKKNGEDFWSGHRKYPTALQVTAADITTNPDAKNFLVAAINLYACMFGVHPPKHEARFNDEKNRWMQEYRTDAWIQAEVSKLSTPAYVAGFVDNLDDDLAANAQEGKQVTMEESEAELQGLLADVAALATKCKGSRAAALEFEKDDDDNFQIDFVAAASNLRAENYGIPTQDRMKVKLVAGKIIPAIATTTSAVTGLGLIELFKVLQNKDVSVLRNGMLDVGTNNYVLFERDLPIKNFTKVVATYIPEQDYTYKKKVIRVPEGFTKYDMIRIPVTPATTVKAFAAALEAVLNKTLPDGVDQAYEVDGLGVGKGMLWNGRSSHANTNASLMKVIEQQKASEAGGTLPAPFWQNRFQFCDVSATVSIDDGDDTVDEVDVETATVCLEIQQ
# [3] = molecular target: AMP-activated protein kinase, AMPK (Homo sapiens) (UniProt P54646+O43741+P54619+Q9UGJ0+Q9Y478+Q13131+Q9UGI9); assay: AMP-dependent Kinase enzyme assay. An in vitro enzyme assay that detects ADP turnover that is directly proportional to AMPK activity. This uses naive AMPK that is activated during the assay with MK-8722; type: functional; details: 30 µM
# [4] = molecular target: Sialic acid-binding Ig-like lectin 9 (Homo sapiens) (UniProt Q9Y336); assay: Hs-Siglec9 ALPHAscreen SOP 20170721; details: 10 µM
# Sequence of Sialic acid-binding Ig-like lectin 9 (Homo sapiens) (Q9Y336 whole entry): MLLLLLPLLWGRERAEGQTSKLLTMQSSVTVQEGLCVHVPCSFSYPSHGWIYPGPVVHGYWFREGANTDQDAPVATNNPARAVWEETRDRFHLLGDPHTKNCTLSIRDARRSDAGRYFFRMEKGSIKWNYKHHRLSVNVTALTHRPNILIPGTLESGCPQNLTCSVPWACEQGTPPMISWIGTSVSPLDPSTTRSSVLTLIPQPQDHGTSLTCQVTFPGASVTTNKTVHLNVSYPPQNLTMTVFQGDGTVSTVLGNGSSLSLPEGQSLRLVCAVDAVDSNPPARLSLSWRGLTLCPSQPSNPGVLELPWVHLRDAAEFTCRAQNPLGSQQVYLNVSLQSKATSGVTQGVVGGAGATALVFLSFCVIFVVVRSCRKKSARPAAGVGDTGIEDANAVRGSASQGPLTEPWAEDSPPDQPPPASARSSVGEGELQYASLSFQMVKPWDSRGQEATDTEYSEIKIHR
# Trypanosoma cruzi = assay: Trypanosoma cruzi phosphomannomutase and mannose-1-phosphate guanylyltransferase assay; type: functional; details: 10 µM
# [5] = molecular target: T2, Arginase-2, mitochondrial (Homo sapiens) (UniProt P78540); assay: in vitro enzyme assay to detect the production of urea directly proportional to the activity of Arginase II; type: functional; details: 33.3 µM; further: in the data most compounds retested in dose-response had high values
# T2 sequence (whole entry): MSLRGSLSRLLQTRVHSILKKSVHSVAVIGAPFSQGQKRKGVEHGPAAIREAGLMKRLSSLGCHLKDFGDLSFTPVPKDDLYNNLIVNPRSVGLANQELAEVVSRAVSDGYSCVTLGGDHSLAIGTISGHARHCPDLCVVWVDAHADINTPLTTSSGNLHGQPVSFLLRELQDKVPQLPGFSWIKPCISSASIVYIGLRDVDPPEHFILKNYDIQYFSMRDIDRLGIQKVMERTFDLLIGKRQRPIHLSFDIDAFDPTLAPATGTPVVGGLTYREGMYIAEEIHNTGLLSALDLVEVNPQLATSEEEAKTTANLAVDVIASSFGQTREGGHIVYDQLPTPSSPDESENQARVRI
# [6] = molecular target: T3, Proteasome subunit beta (Trypanosoma cruzi) (UniProt O96673); assay: Trypanosoma cruzi proteasome chymotrypsin-like activity (TcProtChymo) assay.; further: in the data most compounds retested in dose-response had high values; type: functional; details: 9.37 µM
# T3 sequence (whole entry): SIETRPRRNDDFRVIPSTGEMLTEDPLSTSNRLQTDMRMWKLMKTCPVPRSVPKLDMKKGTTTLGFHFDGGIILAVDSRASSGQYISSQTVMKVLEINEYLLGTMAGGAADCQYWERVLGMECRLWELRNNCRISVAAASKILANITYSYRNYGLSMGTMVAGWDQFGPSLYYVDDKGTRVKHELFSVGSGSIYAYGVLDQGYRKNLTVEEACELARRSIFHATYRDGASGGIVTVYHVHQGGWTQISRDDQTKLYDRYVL
# Homo sapiens = species on record: Homo sapiens; assay: To identify inhibition of the IFN signalling (Jak-Stat) pathway via expression of an eGFP reporter gene under the control of an IFN-stimulated response element (ISRE) containing MxA promoter.; type: functional; details: 30 µM
# [7] = molecular target: T4, Tyrosyl-tRNA synthetase, putative (Trypanosoma cruzi (strain CL Brener)) (UniProt Q4DSP6); assay: Trypanosoma cruzi tyrosyl tRNA synthetase (TcYRS) _High Tyrosine SOP; type: functional; details: 30 µM; further: in the data most compounds retested in dose-response had high values
# T4 sequence (whole entry): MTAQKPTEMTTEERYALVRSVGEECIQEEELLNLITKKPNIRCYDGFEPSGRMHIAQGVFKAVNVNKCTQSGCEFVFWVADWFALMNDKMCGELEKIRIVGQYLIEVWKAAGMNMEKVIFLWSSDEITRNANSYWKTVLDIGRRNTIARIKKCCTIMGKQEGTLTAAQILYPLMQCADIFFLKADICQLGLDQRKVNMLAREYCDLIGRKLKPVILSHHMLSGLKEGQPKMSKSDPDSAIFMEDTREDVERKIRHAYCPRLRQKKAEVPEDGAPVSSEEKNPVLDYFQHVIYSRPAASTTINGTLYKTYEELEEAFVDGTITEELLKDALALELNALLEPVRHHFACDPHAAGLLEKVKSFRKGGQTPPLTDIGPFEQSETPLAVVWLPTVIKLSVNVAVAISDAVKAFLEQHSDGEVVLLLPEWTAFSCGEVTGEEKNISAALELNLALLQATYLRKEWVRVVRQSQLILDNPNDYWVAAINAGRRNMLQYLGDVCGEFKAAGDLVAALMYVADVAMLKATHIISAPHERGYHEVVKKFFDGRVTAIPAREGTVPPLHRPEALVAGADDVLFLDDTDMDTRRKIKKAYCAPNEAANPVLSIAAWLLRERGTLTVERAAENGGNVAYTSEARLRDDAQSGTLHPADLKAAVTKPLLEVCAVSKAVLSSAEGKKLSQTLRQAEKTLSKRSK
# [8] = molecular target: T4, Tyrosyl-tRNA synthetase, putative (Trypanosoma cruzi (strain CL Brener)); assay: Trypanosoma cruzi tyrosyl tRNA synthetase (TcYRS) SOP; type: functional; details: 30 µM
# [9] = molecular target: Chromo domain-containing protein 1 (Saccharomyces cerevisiae (strain ATCC 204508 / S288c) (Baker's yeast)) (UniProt P32657); assay: ScCHD-1 Enzyme Inhibition Assay; type: functional; details: 30 µM; further: in the data most compounds retested in dose-response had high values
# Sequence of Chromo domain-containing protein 1 (Saccharomyces cerevisiae (strain ATCC 204508 / S288c) (Baker's yeast)) (P32657 whole entry, the tested form may be a part): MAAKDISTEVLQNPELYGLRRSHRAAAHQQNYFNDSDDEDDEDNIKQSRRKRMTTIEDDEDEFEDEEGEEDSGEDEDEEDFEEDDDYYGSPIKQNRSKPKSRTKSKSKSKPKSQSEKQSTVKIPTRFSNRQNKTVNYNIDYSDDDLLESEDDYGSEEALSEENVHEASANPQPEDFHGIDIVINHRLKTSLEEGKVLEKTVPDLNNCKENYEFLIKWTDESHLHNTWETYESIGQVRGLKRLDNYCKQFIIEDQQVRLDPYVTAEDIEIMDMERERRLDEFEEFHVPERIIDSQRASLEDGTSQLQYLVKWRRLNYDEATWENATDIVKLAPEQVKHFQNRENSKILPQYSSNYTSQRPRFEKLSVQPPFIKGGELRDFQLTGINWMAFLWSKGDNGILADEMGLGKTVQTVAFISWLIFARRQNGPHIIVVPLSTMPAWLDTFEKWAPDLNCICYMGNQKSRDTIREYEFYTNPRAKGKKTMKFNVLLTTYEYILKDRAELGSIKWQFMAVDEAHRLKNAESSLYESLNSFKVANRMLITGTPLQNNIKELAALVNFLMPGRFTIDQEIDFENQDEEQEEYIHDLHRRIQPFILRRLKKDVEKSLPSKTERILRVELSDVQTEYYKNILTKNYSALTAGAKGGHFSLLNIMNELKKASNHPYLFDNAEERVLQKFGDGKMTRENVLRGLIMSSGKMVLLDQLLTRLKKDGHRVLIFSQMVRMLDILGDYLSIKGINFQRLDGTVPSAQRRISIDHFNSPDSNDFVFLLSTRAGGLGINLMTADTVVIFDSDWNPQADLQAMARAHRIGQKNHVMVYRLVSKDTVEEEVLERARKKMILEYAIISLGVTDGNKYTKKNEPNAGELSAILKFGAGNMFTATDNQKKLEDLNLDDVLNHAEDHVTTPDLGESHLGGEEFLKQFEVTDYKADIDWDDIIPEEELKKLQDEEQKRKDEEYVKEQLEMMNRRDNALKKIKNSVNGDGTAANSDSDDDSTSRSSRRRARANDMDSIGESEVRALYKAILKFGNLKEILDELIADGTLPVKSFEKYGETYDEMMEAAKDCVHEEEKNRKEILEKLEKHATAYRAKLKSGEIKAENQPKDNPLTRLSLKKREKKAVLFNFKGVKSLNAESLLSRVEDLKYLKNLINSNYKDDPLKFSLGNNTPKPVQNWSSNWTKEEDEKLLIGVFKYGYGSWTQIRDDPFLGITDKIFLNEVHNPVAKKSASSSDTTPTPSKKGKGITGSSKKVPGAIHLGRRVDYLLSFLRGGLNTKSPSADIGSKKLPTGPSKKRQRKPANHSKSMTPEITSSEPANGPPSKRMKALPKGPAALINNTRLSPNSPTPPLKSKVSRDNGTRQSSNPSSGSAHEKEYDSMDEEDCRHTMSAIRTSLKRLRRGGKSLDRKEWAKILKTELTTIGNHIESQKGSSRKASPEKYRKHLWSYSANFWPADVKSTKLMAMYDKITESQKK
Compound,Percent Effect [1] [%],Percent Effect [2] [%],Percent Effect [3] [%],Percent Effect [4] [%],Percent Effect (Trypanosoma cruzi) [%],Percent Effect [5] [%],Percent Effect [6] [%],Percent Effect (Homo sapiens) [%],Percent Effect [7] [%],Percent Effect [8] [%],Percent Effect [9] [%]
Cc1nc(CN2C(=O)CCC23CCN(c2ncccn2)CC3)cs1,-1.55,16,-2.28,4.1,5.02,-54.7,19.3,-8.11,5.21,5,-8.28
Cc1nc(CCNC(=O)C2CC(=O)N(C(C)(C)C)C2)sc1C (configuration not stated),-4.83,0,-1.25,5.84,-1.19,-3.59,8.82,-0.947,5.21,11.1,-3.8
CCOc1ccc(Cl)cc1C1CCCN1 (configuration not stated),-3.13,10.5,4,1.21,3.21,-11.8,13.5,2.15,0,7.79,-2.96
COc1cc(C)nc(N2CCN(C(=O)CCc3cscn3)CC2)n1,1.16,2.7,-1.3,0.273,-6.95,1.91,11.4,0.884,5.82,9.76,-3.75
CCOc1ccc(C#N)cc1NCC(=O)Nc1cc(F)ccc1F,-4.77,-12.7,-7.04,-0.166,4.63,-29.7,3.19,-7.08,7.39,24.1,18.3
Cc1nccn1C1CCCN(C(=O)c2cc3ccccc3[nH]2)C1 (configuration not stated),-6.7,2.53,-10.1,1.72,-2.74,0.76,-4.83,27.9,-2.46,-3.8,-6.65
O=C(Nc1cc(F)ccc1OCC1CCCO1)N1CCCC1 (configuration not stated),-0.769,2.6,-5.42,10.4,6.55,3.56,-2.37,-1.89,2.91,14.6,-5.42
CCOc1cc(C)nc(N2CCN(C(=O)c3ccc[nH]3)CC2)n1,-3.03,2.7,1.91,13.3,-6.59,2.77,3.23,22.2,-0.99,3.66,1.45
CCOc1ccc(N(CC(=O)c2ccccc2)C2=NCCCCC2)cc1,-1.17,-10.5,6.97,2.61,3.21,-2.37,8.72,-7.49,-1.06,-10.4,4.46
CC(=O)N1CC(=O)N(c2cnn(C)c2)CC12CCN(Cc1ccsc1)C2 (configuration not stated),-5.9,2.7,-4.89,3.54,-6.05,-1.25,18.3,13.5,3.96,3.66,-3.49
CCn1cnnc1C1CCN(C(=O)c2ccccc2OC)CC1,-2.76,7.79,12.8,2.75,-4.68,-2.13,6.42,25.9,4.85,7.32,-3.6
COc1ccc(F)cc1C(C)NC(=O)Nc1nnc(C)s1 (configuration not stated),-1.41,10.8,-8.69,27.9,4.99,13.7,9.7,17.2,5.38,16.1,3.4
O=C(NCCNC(=O)N1CCC(c2ccccc2)C1)C1CC1 (configuration not stated),-2.18,18.9,-5.02,22,4.44,2.38,15.5,8.1,2.65,14.6,-0.679
CN(C)C(=O)C1(CCCc2ccncc2)CCCN1 (configuration not stated),-1.15,23,-1.94,-4.7,0,-3.48,26.1,4.91,5.38,14.3,-22.2
Clc1ccc(CN2CCCC(Cn3cncn3)C2)c2ncccc12 (configuration not stated),-5.66,-7.79,-0.804,1.38,0.688,-1.38,12,-2.35,4.3,3.7,3.92
CN1CCN(Cc2nc3ccccc3[nH]2)[C@H]2CS(=O)(=O)C[C@H]21,-1.9,8.11,-2.29,-1.77,-1.07,-1.24,13.1,5.83,10.8,18.5,-2.69
CN(CCc1ccccn1)S(=O)(=O)N1CCCC1c1ccco1 (configuration not stated),0.19,16.2,2.74,-10.8,-9.94,4.25,13.1,17.6,6.93,11,-5.75
c1cc2nc(C3CCN(CC4CC4)CC3)nn2cc1N1CCCC1,-0.605,11,-111,9.79,0.595,0.399,11.4,7.29,13.5,-1.24,-6.62
Cc1nn(C)c(C)c1C1COCCN1c1ncnc2sccc12 (configuration not stated),-2.31,-2.67,-0.892,-4.05,-0.487,-2.08,10.1,31.3,1.64,3.7,-1.49
Cc1cc2nc(SCC(=O)N3CCCC3)n(-c3ccccc3)c(=O)c2[nH]1,-2.59,2.63,7.28,-3.44,-3.02,9.47,19.6,-5.99,6.38,2.6,-5.49
O=C(c1ccc(F)c(F)c1)N1CCCSCC1CN1CCCC1 (configuration not stated),-3.82,0,4.53,-1.26,2.86,-0.645,8.7,-1.06,7.41,16.7,-8.34
Fc1cccc(-c2nc(CN3CCOC(Cn4cccn4)C3)co2)c1 (configuration not stated),-5.98,2.7,-6.81,3.19,-2.36,4.81,4.68,-1.08,7.39,6.17,-3.05
